Pf growth 96h = inhibits malaria parasite growth, 96 h. P. falciparum luciferase reporter growth, 96 h. Potency, µM (top dose mostly 28.7 µM), inactives show at the highest dose activity change, negative = inhibition, usual class: inhibitors. 320,000 compounds, 6.9% hits. AID 504834; note: potency is the fitted concentration of half-maximal effect; % is set by controls: 0 for no effect and ±100 for the full control effect
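Two-generation exposure (96 h) targets delayed-death phenotype. Reporter parasites carrying integrated firefly luciferase, in red cells at 2% hematocrit and 0.05% parasitemia final, kept at 37 C, 5% CO2; luminescence loss indicates inhibition.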
Shiga inhibitor = inhibitors of Shiga toxin in Vero cells; AID 2315; inhibition, % at 38.7 µM; 290,000 compounds, 9.2% hits; Vero cells, Shiga toxin protein synthesis inhibition reporter; in the data active = inhibition mostly above about 28%, no sharp cut-off; inactive = mostly below about 43%; note: 0% is about no effect
NS1 inh = inhibitors of influenza NS1 protein function; Potency, µM (series often up to 46.1 µM), inactives show at the top dose activity, positive = more growth; 270,000 compounds, 0.4% hits; calls by dose curve; note: potency is the fitted concentration of half-maximal effect; actives are rising curves; nearly all actives have a fitted effect of over 50% in size
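A cell-based growth assay was used: compounds that relieve NS1-induced slow growth of budding yeast raise OD600. Assay medium was yeast nitrogen base with ammonium sulphate and -URA supplement, pH 6.0, with 2% galactose.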
Pf growth 48h = P. falciparum growth inhibition at 48 hours (one generation); P. falciparum luciferase growth in erythrocytes, 48 h; Potency, µM (series often up to 28.7 µM), for inactives: top-dose activity change, negative = inhibition, most hits filed as inhibitors; 310,000 compounds, 5.9% hits; note: potency is the fitted concentration of half-maximal effect; % is set by controls: 0 for no effect and ±100 for the full control effect
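Read-out is firefly luciferase luminescence from an integrated reporter in P. falciparum, so falling signal marks reduced parasite growth. Infected erythrocytes were at 2% hematocrit and 0.1% parasitemia (final) in Albumax-supplemented RPMI 1640.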
Cycloheximide cs = counter-screen for Shiga toxin inhibitors: cycloheximide protein synthesis inhibition; cell reporter, cycloheximide protein synthesis inhibition counterscreen; max response, %; 300,000 compounds, 12% hits; AID 2314; in the data active = max response mostly above about 13%, no sharp cut-off; inactive = mostly below about 14%; note: read at 38.3 µM for the half of the compounds with a filed dose; 0% is about no effect
SARS PLP yeast = SARS-CoV PLP inhibition in yeast; S. cerevisiae expressing SARS-CoV PLpro, growth rescue; Potency, µM (titrated, usually from 32.9 µM), for the others: at the top dose activity, positive = growth rescue, hits mostly activators; 330,000 compounds, 0.19% hits; calls by dose curve; note: potency is the fitted concentration of half-maximal effect; 0% is about no effect; nearly all actives have a fitted effect of over 55% in size
Starred values were filed as active, the others as inactive. In the library only some 21% were active in any assay of this set; here they are far more common. Unless noted, calls come from the whole dose curve; as a rule, active = well fitted inhibition curve with a large enough effect; inconclusive = small, poorly fitted or top-dose-only effect, or another doubt; inactive = no such curve, though single readings can be large or run the other way.

Results for COC(=O)C1=CN(c2cccc(Cl)c2)C=C(C(=O)OC)C1c1cccc(OC)c1 ?
Pf growth 96h: 54%; Shiga inhibitor: -3; NS1 inh: 7%; Pf growth 48h: 12µM*; Cycloheximide cs: -5; SARS PLP yeast: 10%

Results for O=C(CCc1nnc(CCC2CCCCC2)o1)NCc1ccon1 ?
Pf growth 96h: inconclusive; Shiga inhibitor: 13; NS1 inh: 4%; Pf growth 48h: 8%; Cycloheximide cs: -2; SARS PLP yeast: -1%

Results for C/C(=N\NC(=O)c1nnn(-c2nonc2N)c1-c1cccs1)c1ccc(C)cc1 ?
Pf growth 96h: -22%; Shiga inhibitor: 10; NS1 inh: -3%; Pf growth 48h: -4%; Cycloheximide cs: -3; SARS PLP yeast: 5%

Results for Cc1ccc2c(c1)CCCN2C(=O)CSc1ccccc1 ?
Pf growth 96h: 16%; Shiga inhibitor: 53; NS1 inh: -29%; Pf growth 48h: 5%; Cycloheximide cs: 12*; SARS PLP yeast: 1%

What do the screens show for `CC1CCCCC1NC(=O)c1ccc(CNc2c(N3CCCC3)c(=O)c2=O)cc1` (stereo unspecified)?
Pf growth 96h: 8.3µM*; Shiga inhibitor: 12; NS1 inh: -7%; Pf growth 48h: -1%; Cycloheximide cs: -3; SARS PLP yeast: -3%

How did Clc1ccc(N=NN2CCOCC2)cc1 do in these assays?
Pf growth 96h: 26%; Shiga inhibitor: 71*; NS1 inh: -4%; Pf growth 48h: 47%; Cycloheximide cs: 42*; SARS PLP yeast: 1%

What do the screens show for `COCCNc1nc(SC)nc2sc3c(c12)CCN(C)C3`?
Pf growth 96h: inconclusive; Shiga inhibitor: -3; NS1 inh: 0%; Pf growth 48h: 0%; Cycloheximide cs: -1; SARS PLP yeast: 0%

How did CC(C)(C)C(=O)N1CCN(c2ncnc3scc(-c4ccccc4)c23)CC1 do in these assays?
Pf growth 96h: 13µM*; Shiga inhibitor: -7; NS1 inh: 1%; Cycloheximide cs: -2; SARS PLP yeast: -2%

Results for O=C(CCCN1C(=O)/C(=C/c2ccco2)SC1=S)Nc1ccccc1C(=O)O ?
Pf growth 96h: -6%; Shiga inhibitor: 15; NS1 inh: 9%; Pf growth 48h: -11%; Cycloheximide cs: -4; SARS PLP yeast: -1%

What do the screens show for `Cc1cc2c(n1-c1ccc(C(=O)O)cc1)CCCCC2`?
Pf growth 96h: 2%; Shiga inhibitor: 22; NS1 inh: 10%; Pf growth 48h: -3%; Cycloheximide cs: 4; SARS PLP yeast: -1%

Results for Cc1ccnc(NC2CCCCC2)c1 ?
Pf growth 96h: -9%; Shiga inhibitor: 109*; Pf growth 48h: 0%; Cycloheximide cs: 31*; SARS PLP yeast: 2%

Results for CCCCCCNC(=O)n1cc(F)c(=O)[nH]c1=O ?
Pf growth 96h: 2.1µM*; Pf growth 48h: 4.3µM*

Results for CCc1ccc(OCC(=O)N/N=C/c2ccc(OS(=O)(=O)c3ccc(C)cc3)c(OC)c2)cc1 ?
Pf growth 96h: inconclusive; Shiga inhibitor: 9; NS1 inh: 24%; Pf growth 48h: inconclusive; Cycloheximide cs: 13*; SARS PLP yeast: 22%

How did O=C(CSc1nnc2ccccn12)NNC(=O)c1ccccc1F do in these assays?
SARS PLP yeast: -1%

What do the screens show for `CCOc1cccc2sc(Nc3nc4ccc(NC(C)=O)cc4s3)nc12`?
Pf growth 96h: inconclusive; Shiga inhibitor: 58*; NS1 inh: 15%; Pf growth 48h: inconclusive; Cycloheximide cs: 27*; SARS PLP yeast: 3%

How did COc1ccc(CCOC(=O)c2ccc(N)c([N+](=O)[O-])c2)cc1 do in these assays?
Pf growth 96h: inconclusive; Shiga inhibitor: 21; NS1 inh: -19%; Pf growth 48h: 10%; Cycloheximide cs: 15; SARS PLP yeast: -7%

What do the screens show for `O=C(c1nc2ccccn2c1CN1CCCC(O)C1)N1CCN(C2CCCCC2)CC1` (stereo unspecified)?
Pf growth 96h: inconclusive; Shiga inhibitor: -10; NS1 inh: 1%; Pf growth 48h: inconclusive; Cycloheximide cs: -1; SARS PLP yeast: inconclusive
